# Test results taken from PubChem BioAssay (Tox21).
# “And” between values parts separate entries of the source, which are not always exact repeats. Identical values can stand only once. The source holds several records for some structures; these can differ, active in one and inactive in another. The source made the active and inactive calls. Calls follow the shape of the dose curve; as a rule, active = well fitted activation curve with a large enough effect in the repeat runs; inconclusive = weak or mixed curves; inactive = flat fitted curve, though single readings scatter.
# Experiment: A CellTox Green Cytotoxicity Assay to monitor cytotoxicity in HEK293 cells - 0 hour (AID 1224869); also: nearly all actives have a fitted effect of over 50% in size
# Details: CellTox Green fluorescence; series mostly up to 76.8 µM; cytotoxicity: at the top concentration
# From the text: National Center for Advancing Translational Sciences [NCATS]
# NIH Chemical Genomics Center [NCGC]
# U.S. Environmental Protection Agency [EPA]
# National Institutes of Environmental Health Sciences [NIEHS]
# National Toxicology Program [NTP]
# Cell-based models are critical for drug discovery. Determining the natural cytotoxic effects resulting from test compounds is an essential research activity. A CellTox Green Cytotoxicity Assay to monitor cytotoxicity in real time of continues cell culture during 40 hours of the compound treatment was used to screen Tox21 10K library compounds in Hek293 cells. CellTox Green Cytotoxicity Assay is a nonlytic, homogeneous, biofluorescent method to measure cytotoxicity in cell culture after experimental manipulation. The assay system uses a proprietary asymmetric cyanine dye that is excluded from viable cells but preferentially stains the dead cell's DNA. […] Viable cells produce no appreciable increases in fluorescence. Therefore, the fluorescence signal produced by the binding interaction with dead cell DNA is proportional to cytotoxicity.
# The mixture of Hek293 cell suspension and reagents were dispensed at 600cells/6 ul/well in 1536-well tissue culture treated black solid bottom plates using a Multidrop dispenser. After the assay plates were incubated at a 37 C/5% CO2 incubator for 5 hours, 23 nL of compounds dissolved in DMSO, positive and negative controls was transferred to the assay plate by a pintool work station. The plates were incubated at 37 C for 40 hours. The fluorescence intensity were measured at 0h, 8h, 16h, 24h, 32h and 40h time points using ViewLux plate reader during compound treatment.
# % is scaled to controls: 0 for no effect and ±100 for the full control effect; potency is read from the fitted curve at half-maximal effect.
Structure (SMILES),cytotoxicity,Potency
C=C[Si](OC(=C)C)(OC(=C)C)OC(=C)C,8.2% (inactive),
CCc1nccnc1CC,-0.912% [at 15.8 µM] (inactive),
CCCCCCCCCCCC,9.89% (inactive),
O=c1n(CCO)c(=O)n(CCO)c(=O)n1CCO,,inactive and 43.6 µM (active)
Oc1ccc(C2CNCCc3c2cc(O)c(O)c3Cl)cc1 (stereo not given),6.64% [at 35.3 µM] (inactive),
CCN1CCC[C@H]1CNC(=O)c1cc(S(N)(=O)=O)ccc1OC,0.516% [at 35.3 µM] (inactive),
CC(=O)Nc1c(I)cc(I)c(C(=O)O)c1I,0.422% [at 35.3 µM] (inactive),
C=C(C)C(=O)OCCCCCCCC(C)C,0.138% (inactive),
Cc1nc2c([nH]1)c(=O)n(C)c(=O)n2Cc1ccco1,0.395% [at 35.3 µM] (inactive),
CC(C(=O)O)c1ccc(CC2CCCC2=O)cc1 (stereo not given),-5.12% [at 35.3 µM] (inactive),
Cc1sccc1Br,-1.54% [at 35.3 µM] (inactive),
O=C(O)CCCc1ccccc1,-9.16% [at 35.3 µM] (inactive),
COc1ccc2c(c1)c(CC(=O)OCC(=O)O)c(C)n2C(=O)c1ccc(Cl)cc1,-3.29% [at 35.3 µM] (inactive),
CN1CCCC1,5.19% (inactive),
CC1(C)C(O)C(C)(C)C1O (stereo not given),1.78% (inactive),
CS(=O)(=O)O,-3.75% (inactive),
COC(=O)CCSCCC(=O)OC,-2.73% (inactive),
Cc1cccn2c(=O)c(-c3nnn[nH]3)cnc12,3.94% [at 15.8 µM] (inactive),
Cc1ccc(C#N)cc1,-1.51% (inactive),
CC(=O)OCC(=O)[C@@]1(O)CC[C@H]2[C@@H]3CCC4=CC(=O)CC[C@]4(C)[C@H]3C(=O)C[C@@]21C,-0.163% [at 35.3 µM] (inactive),

Structure (SMILES),cytotoxicity,Potency
O=C(O)CCCl,-5.92% (inactive),
Cc1c(NC(C)C)c(=O)n(-c2ccccc2)n1C,1.68% [at 35.3 µM] (inactive),
CCC(C)S (stereo not given),-0.294% [at 2.72 µM] (inactive),
NC(=O)c1ccc([N+](=O)[O-])cc1,10.3% (inactive),
Nc1c[n+](N2CCOCC2)no1,3.65% [at 35.3 µM] (inactive),
C[N+](C)(C)CC(O)CC(=O)[O-] (stereo not given),-2.26% [at 35.3 µM] (inactive),
CCn1nc(C(=O)O)c(=O)c2cc3c(cc21)OCO3,-7.74% [at 35.3 µM] (inactive),
NCCc1cnc[nH]1,2.16% [at 35.3 µM] (inactive),
COC(=O)C1=C(C)NC(C)=C(C(=O)OC)C1c1ccccc1[N+](=O)[O-],,inactive
O=C1CCCN1C1CCCCC1,-0.475% (inactive),
CC(C)(c1ccc(O)cc1)c1ccc(O)cc1,,inactive
N=C(N)c1ccccc1,3.36% (inactive),
Cc1cnc(NS(=O)(=O)c2ccc(N)cc2)nc1,-0.979% [at 35.3 µM] (inactive),
CN1CCN(c2cc3c(cc2F)c(=O)c(C(=O)O)cn3-c2ccc(F)cc2)CC1,0.333% [at 35.3 µM] (inactive),
N=c1nc(N2CCCCC2)cc(N)n1O,-0.304% [at 35.3 µM] (inactive),
CC(C)(O)C(=O)c1ccccc1,3.41% (inactive),
CCCCCOC(=O)CCCCC,-3.11% (inactive),
CCS(=O)(=O)c1ccc(OC)c(C(=O)OC)c1,-0.27% [at 35.3 µM] (inactive),
CCc1ccc(O)c(OC)c1,-5.23% (inactive),
C=C1CC[C@H]2C[C@@H]1C2(C)C,5.21% (inactive),
